# Measured values published in PubChem BioAssay (NCATS).
# Records with an inconclusive call do not appear. Where a call stands in place of a potency, no number is given. Unmarked numbers belong to inactive results. Activity calls are given as the source filed them. Calls come from the whole dose curve; as a rule, active = well fitted curve in the direction sought with a large enough effect; inconclusive = small, poorly fitted or top-dose-only effect, or another doubt; inactive = no such curve, though single readings can be large; an effect the other way counts as inactive or inconclusive. Numbered stars: 1 amine (or outer) side, 2 acyl side, 3 side chain; on linkers, the order of the positions; unused ones are H or OH. Bridge positions count the residues as written; N and C are the ends. Square brackets hold non-standard residues; d marks the D form. Peptide text beside a SMILES is read from it. I, II: the chains in the order shown. Actinocin(9to1) = Cc1c2oc3c(C)ccc(C(=O)[*:1])c3nc-2c(C(=O)[*:2])c(N)c1=O; NMeV = CN[C@H](C(=O)O)C(C)C; Sar = CNCC(=O)O
# How the values were obtained:
# [1] = qHTS of pediatric cancer cell lines to identify multiple opportunities for drug repurposing: Primary screen for control Hh wild type fibroblast cells (AID 1347106);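 note: series mostly up to about 46 µM; a drop in luminescence marks cytotoxicity and a rise apparent proliferation; nearly all actives have a fitted effect of over 55% in size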
# Method in brief: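 Viability after 48 h compound treatment at 37C, 500-1,000 cells/well, read as ATP luminescence with CellTiter-Glo. Primary screens used 11-point (MIPE, 0.78 nM-46 µM) or 8-point (NPC, 0.59 nM-46 µM) final concentrations; follow-up screens used 11-point dilutions.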
# [2] = qHTS of pediatric cancer cell lines to identify multiple opportunities for drug repurposing: Primary screen for Rh30 cells (AID 1347107); note: nearly all actives have a fitted effect of over 75% in size; note: potency is the fitted concentration of half-maximal effect
# Method in brief: (§1)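 Cells (500-1,000/well) rested 5 h, then received compounds for 48 h; metabolically active cells were measured by CellTiter-Glo luminescence. Final concentrations spanned up to 46 µM (MIPE, 11-point) or 0.59 nM-46 µM (NPC, 8-point) in primary screens, 11-point in follow-ups.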
# [3] = qHTS of pediatric cancer cell lines to identify multiple opportunities for drug repurposing: Primary screen for Rh41 cells (AID 1347108); note: nearly all actives have a fitted effect of over 70% in size; note: potency is the fitted concentration of half-maximal effect
# Method in brief: (§2)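 Readout: CellTiter-Glo luminescence, 48 h treatment. Controls DMSO (neutral) and bortezomib 2.3 µM final (positive). Potency and efficacy taken from primary-screen concentration-response curves.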
# [4] = qHTS of pediatric cancer cell lines to identify multiple opportunities for drug repurposing: Primary screen for MG 63 (6-TG R) cells (AID 1347105); note: nearly all actives have a fitted effect of over 50% in size; note: potency is the fitted concentration of half-maximal effect
# Method in brief: as §2
# [5] = qHTS of pediatric cancer cell lines to identify multiple opportunities for drug repurposing: Confirmatory screen for NB1643 cells (AID 1347109); note: nearly all actives have a fitted effect of over 45% in size; note: potency is the fitted concentration of half-maximal effect
# Method in brief: as §1
# [6] = qHTS of pediatric cancer cell lines to identify multiple opportunities for drug repurposing: Confirmatory screen for A673 cells (AID 1347110);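 note: cells exposed to compound for 48 h before the viability read; nearly all actives have a fitted effect of over 65% in size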; note: potency is the fitted concentration of half-maximal effect
# Method in brief: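 A673 cells at 500-1,000 cells/well were dosed 5 h after plating, in dilution series up to 46 uM final; primary runs used 8 or 11 points and confirmatory runs used 11 points. Viability was read by CellTiter-Glo luminescence after 48 h, against DMSO and 2.3 uM bortezomib controls.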
# [7] = qHTS of pediatric cancer cell lines to identify multiple opportunities for drug repurposing: Confirmatory screen for SK-N-MC cells (AID 1347111);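 note: cells exposed to compound for 48 h before the readout; nearly all actives have a fitted effect of over 70% in size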; note: potency is the fitted concentration of half-maximal effect
# Method in brief: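 Seed 500-1,000 cells/well; rest 5 h at 37 degrees C. Pin-transfer compounds, 11-point titration. Incubate 48 h. Add CellTiter-Glo, 15 min RT, read luminescence.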
# [8] = qHTS of pediatric cancer cell lines to identify multiple opportunities for drug repurposing: Confirmatory screen for LAN-5 cells (AID 1347113); note: nearly all actives have a fitted effect of over 65% in size; note: potency is the fitted concentration of half-maximal effect
# Method in brief: as §1
# [9] = qHTS of pediatric cancer cell lines to identify multiple opportunities for drug repurposing: Confirmatory screen for DAOY cells (AID 1347114); note: nearly all actives have a fitted effect of over 65% in size; note: potency is the fitted concentration of half-maximal effect
# Method in brief: (§3)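 Viability measured as metabolically active cells via CellTiter-Glo luminescence following 48 hours of compound exposure, 11-point dilutions in confirmatory testing. 500-1,000 cells/well plated 5 hours before dosing; controls were DMSO and 2.3 µM bortezomib.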
# [10] = qHTS of pediatric cancer cell lines to identify multiple opportunities for drug repurposing: Confirmatory screen for NB-EBc1 cells (AID 1347115);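 note: cells exposed to compound for 48 h before the viability read; nearly all actives have a fitted effect of over 45% in size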; note: potency is the fitted concentration of half-maximal effect
# Method in brief: as §1
# [11] = qHTS of pediatric cancer cell lines to identify multiple opportunities for drug repurposing: Confirmatory screen for SJ-GBM2 cells (AID 1347116); note: nearly all actives have a fitted effect of over 60% in size; note: potency is the fitted concentration of half-maximal effect
# Method in brief: as §3
# [12] = qHTS of pediatric cancer cell lines to identify multiple opportunities for drug repurposing: Confirmatory screen for BT-37 cells (AID 1347117); note: nearly all actives have a fitted effect of over 55% in size; note: potency is the fitted concentration of half-maximal effect
# Method in brief: as §1
# [13] = qHTS of pediatric cancer cell lines to identify multiple opportunities for drug repurposing: Confirmatory screen for TC32 cells (AID 1347118);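 note: cells exposed to compound for 48 h before the read; nearly all actives have a fitted effect of over 65% in size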; note: potency is the fitted concentration of half-maximal effect
# Method in brief: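 TC32 cells, 500-1,000/well in growth medium, compound-treated 48 h at 37 °C; viability from CellTiter-Glo luminescence. Primary screen: MIPE 11-point (0.78 nM–46 µM final), NPC 8-point (0.59 nM–46 µM final); confirmatory at 11-point dilutions.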
# [14] = qHTS of pediatric cancer cell lines to identify multiple opportunities for drug repurposing: Confirmatory screen for Rh30 cells (AID 1347126); note: nearly all actives have a fitted effect of over 55% in size; note: potency is the fitted concentration of half-maximal effect
# Method in brief: as §1
# [15] = qHTS of pediatric cancer cell lines to identify multiple opportunities for drug repurposing: Confirmatory screen for OHS-50 cells (AID 1347128);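 note: compound exposure lasted 48 h at 37 degrees C; nearly all actives have a fitted effect of over 55% in size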; note: potency is the fitted concentration of half-maximal effect
# Method in brief: as §1
# [16] = qHTS of pediatric cancer cell lines to identify multiple opportunities for drug repurposing: Confirmatory screen for RD cells (AID 1347124); note: potency is the fitted concentration of half-maximal effect
# Method in brief: as §1
# [17] = qHTS of pediatric cancer cell lines to identify multiple opportunities for drug repurposing: Confirmatory screen for Rh18 cells (AID 1347125); note: nearly all actives have a fitted effect of over 55% in size; note: potency is the fitted concentration of half-maximal effect
# Method in brief: as §1
# [18] = qHTS of pediatric cancer cell lines to identify multiple opportunities for drug repurposing: Confirmatory screen for Saos-2 cells (AID 1347127); note: nearly all actives have a fitted effect of over 60% in size; note: potency is the fitted concentration of half-maximal effect
# Method in brief: as §1
# Furin (Homo sapiens) = Furin (Homo sapiens) (UniProt P09958); assay: Furin counterscreen qHTS for Zika virus inhibitors (AID 1347149); note: nearly all actives have a fitted effect of over 70% in size; note: potency is the fitted concentration of half-maximal effect
# Furin (Homo sapiens), sequence (P09958 whole entry, looked up): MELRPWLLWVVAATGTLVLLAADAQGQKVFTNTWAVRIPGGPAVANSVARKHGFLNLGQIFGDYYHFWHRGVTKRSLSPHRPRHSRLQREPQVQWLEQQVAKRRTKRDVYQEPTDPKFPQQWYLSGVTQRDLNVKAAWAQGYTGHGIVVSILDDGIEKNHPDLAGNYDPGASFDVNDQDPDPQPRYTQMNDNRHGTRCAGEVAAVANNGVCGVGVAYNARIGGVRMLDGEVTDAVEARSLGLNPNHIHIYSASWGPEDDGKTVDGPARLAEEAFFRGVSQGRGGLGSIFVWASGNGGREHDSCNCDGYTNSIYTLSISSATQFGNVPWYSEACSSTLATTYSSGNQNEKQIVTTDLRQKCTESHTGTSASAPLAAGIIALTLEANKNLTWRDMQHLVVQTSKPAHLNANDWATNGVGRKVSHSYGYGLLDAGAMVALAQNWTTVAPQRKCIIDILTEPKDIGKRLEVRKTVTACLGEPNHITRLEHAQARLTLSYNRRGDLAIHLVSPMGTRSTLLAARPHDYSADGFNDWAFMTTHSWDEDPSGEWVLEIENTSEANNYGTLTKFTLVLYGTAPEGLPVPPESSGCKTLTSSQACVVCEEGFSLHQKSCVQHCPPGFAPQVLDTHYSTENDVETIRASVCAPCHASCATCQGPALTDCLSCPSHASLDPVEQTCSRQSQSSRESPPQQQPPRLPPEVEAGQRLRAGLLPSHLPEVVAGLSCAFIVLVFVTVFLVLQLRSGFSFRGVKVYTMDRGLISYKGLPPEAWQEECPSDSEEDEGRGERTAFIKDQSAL
# Method in brief: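 Fluorogenic cleavage of BOC-RVRR-AMC (2 microM final, Km ~15 µM) was monitored (ex 340, em 450 nm) at 37C after 15 min RT preincubation of 5 nM furin with compounds in HEPES pH 7.0 buffer with CaCl2 and Triton X-100. Percent inhibition was fitted to a 4-parameter Hill curve.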
compound,measurement,setting,value
COC(=O)C1=C(C)NC(C)=C(C(=O)O[C@@H]2CCCN(Cc3ccccc3)C2)[C@@H]1c1cccc([N+](=O)[O-])c1,Potency,[1],inactive
same,Potency,[2],inactive
Nc1ccc(C(=O)O)cc1,Potency,[1],inactive
same,Potency,[2],inactive
CN(C/C=C/c1ccccc1)Cc1cccc2ccccc12,Potency,[1],inactive
same,Potency,[2],inactive
C#C[C@]1(O)CC[C@H]2[C@@H]3CCc4cc(OC5CCCC5)ccc4[C@H]3CC[C@@]21C,Potency,[1],inactive
same,Potency,[2],inactive
same,Potency,[3],inactive
CC1=C(C(=O)OC(C)C)C(c2cccc([N+](=O)[O-])c2)C(C(=O)OC2CN(C(c3ccccc3)c3ccccc3)C2)=C(N)N1 (centres undefined),Potency,[1],inactive
CCCCCCCCCCCCCCCCOP(=O)([O-])OCC[N+](C)(C)C,Potency,[1],inactive
same,Potency,[2],inactive
"Cc1c2oc3c(C)ccc(C(=O)N[C@@H]4C(=O)N[C@H](C(C)C)C(=O)N5CCC[C@H]5C(=O)N(C)CC(=O)N(C)[C@@H](C(C)C)C(=O)O[C@@H]4C)c3nc-2c(C(=O)N[C@@H]2C(=O)N[C@H](C(C)C)C(=O)N3CCC[C@H]3C(=O)N(C)CC(=O)N(C)[C@@H](C(C)C)C(=O)O[C@@H]2C)c(N)c1=O (I: T[dV]P[Sar][NMeV] / II: T[dV]P[Sar][NMeV]; ester I:1-I:C, II:1-II:C; linker I:N-II:N via Actinocin(9to1))",Potency,[4],0.0335 µM (active)
same,Potency,[2],inactive
same,Potency,[5],inactive
same,Potency,[6],0.0131 µM (active)
same,Potency,[7],0.0052 µM (active)
same,Potency,[8],0.0023 µM (active)
same,Potency,[9],0.0261 µM (active)
same,Potency,[10],inactive
same,Potency,[11],0.0261 µM (active)
same,Potency,[12],0.0023 µM (active)
same,Potency,[13],0.0093 µM (active)
same,Potency,[14],inactive
same,Potency,[15],0.0293 µM (active)
CC/C(=C(/CC)c1ccc(O)cc1)c1ccc(O)cc1,Potency,[1],inactive
same,Potency,[2],inactive
same,Potency,[3],inactive
CCCCC(CC)CN=C(N)NC(N)=NCCCCCCN=C(N)NC(N)=NCC(CC)CCCC (centres undefined),Potency,[4],6.68 µM (active)
same,Potency,[2],18.8 µM (active)
same,Potency,[3],21.1 µM (active)
same,Potency,[5],5.22 µM (active)
same,Potency,[6],3.29 µM (active)
same,Potency,[7],7.37 µM (active)
same,Potency,[8],7.37 µM (active)
same,Potency,[9],4.14 µM (active)
same,Potency,[10],9.27 µM (active)
same,Potency,[11],1.17 µM (active)
same,Potency,[12],8.27 µM (active)
same,Potency,[13],8.27 µM (active)
same,Potency,[16],1.04 µM (active)
same,Potency,[17],13.1 µM (active)
same,Potency,[14],1.47 µM (active)
same,Potency,[18],16.5 µM (active)
same,Potency,[15],13.1 µM (active)
same,Potency,Furin (Homo sapiens),21.5 µM (active)
Nc1ccc(C(=O)Nc2ccccc2N)cc1,Potency,[1],inactive
same,Potency,[2],inactive
NC(=NCCCCCCN=C(N)/N=C(\N)Nc1ccc(Cl)cc1)/N=C(\N)Nc1ccc(Cl)cc1,Potency,[1],inactive
same,Potency,[2],inactive
COC1=CC(=O)C[C@@H](C)[C@]12Oc1c(Cl)c(OC)cc(OC)c1C2=O,Potency,[1],inactive
same,Potency,[2],inactive
COc1cc(/C=C/C(=O)O[C@H]2CC[C@]34C[C@]35CC[C@]3(C)[C@@H]([C@H](C)CCC=C(C)C)CC[C@@]3(C)[C@@H]5CC[C@H]4C2(C)C)ccc1O,Potency,[1],inactive
same,Potency,[2],inactive
same,Potency,[3],inactive
CC(=O)OCC(=O)[C@@]12OC(C)(C)O[C@@H]1C[C@H]1[C@@H]3C[C@H](F)C4=CC(=O)C=C[C@]4(C)[C@@]3(F)[C@@H](O)C[C@@]12C,Potency,[4],inactive
same,Potency,[2],inactive
same,Potency,[3],inactive
same,Potency,[5],inactive
same,Potency,[8],inactive
same,Potency,[9],inactive
same,Potency,[10],inactive
same,Potency,[11],inactive
same,Potency,[13],inactive
same,Potency,[16],inactive
same,Potency,[17],inactive
same,Potency,[14],inactive
CC(=O)OCC(=O)[C@@]1(O)CC[C@H]2[C@@H]3CCC4=CC(=O)C=C[C@]4(C)[C@H]3[C@@H](O)C[C@@]21C,Potency,[4],inactive
same,Potency,[2],inactive
same,Potency,[5],inactive
same,Potency,[6],inactive
same,Potency,[7],inactive
same,Potency,[9],inactive
same,Potency,[10],inactive
same,Potency,[11],inactive
same,Potency,[13],inactive
same,Potency,[16],inactive
same,Potency,[17],inactive
same,Potency,[14],inactive
same,Potency,[15],inactive
Nc1nc2ncc(CNc3ccc(C(=O)N[C@@H](CCC(=O)O)C(=O)O)cc3)nc2c(=O)[nH]1,Potency,[4],inactive
same,Potency,[2],inactive
same,Potency,Furin (Homo sapiens),21.5 µM (active)
CN1CCCC(CC2c3ccccc3Sc3ccccc32)C1 (centres undefined),Potency,[1],inactive
same,Potency,[2],inactive
same,Potency,[3],inactive
Cc1ccc(O)c2ncccc12,Potency,[4],10.6 µM (active)
same,Potency,[3],4.73 µM (active)
Cc1ccccc1C(=O)Nc1ccc(C(=O)N2CCCC(N(C)C)c3ccccc32)cc1 (centres undefined),Potency,[1],inactive
same,Potency,[2],inactive
same,Potency,[3],16.8 µM (active)
CN1CCN(CCCN2c3ccccc3Sc3ccc(S(=O)(=O)N(C)C)cc32)CC1,Potency,[1],inactive
same,Potency,[2],inactive
same,Potency,[3],inactive
CC(C)(C)NC(=O)[C@@H]1CN(Cc2cccnc2)CCN1C[C@@H](O)C[C@@H](Cc1ccccc1)C(=O)N[C@H]1c2ccccc2C[C@H]1O,Potency,[1],inactive
same,Potency,[2],inactive
same,Potency,[3],inactive
CCOC(=O)n1ccn(C)c1=S,Potency,[1],inactive
same,Potency,[2],inactive
same,Potency,[3],inactive
CC(C)(C)CC(C)(C)c1ccc(OCCOCC[N+](C)(C)Cc2ccccc2)cc1,Potency,[4],26.6 µM (active)
same,Potency,[3],16.8 µM (active)
same,Potency,Furin (Homo sapiens),inactive
CCN(CC)CCOc1ccc(C(O)(Cc2ccc(Cl)cc2)c2ccc(C)cc2)cc1 (centres undefined),Potency,[1],inactive
O=C1OC(c2ccc(O)cc2)(c2ccc(O)cc2)c2ccccc21,Potency,[1],inactive
same,Potency,[2],inactive
same,Potency,[3],inactive
CC(=O)Oc1ccc2c(c1)CC[C@@H]1[C@@H]2CC[C@]2(C)[C@@H](O)CC[C@@H]12,Potency,[4],inactive
same,Potency,[2],inactive
same,Potency,[3],inactive
same,Potency,[7],6.57 µM (active)
same,Potency,[11],inactive
same,Potency,[13],6.57 µM (active)
same,Potency,[16],inactive
same,Potency,[17],inactive
same,Potency,[14],inactive
same,Potency,[15],inactive
CN(C)/N=N/c1nc[nH]c1C(N)=O,Potency,[4],inactive
same,Potency,[2],inactive
same,Potency,[6],inactive
same,Potency,[7],9.27 µM (active)
same,Potency,[9],inactive
same,Potency,[10],18.5 µM (active)
same,Potency,[12],inactive
same,Potency,[13],23.3 µM (active)
same,Potency,[16],inactive
same,Potency,[17],inactive
same,Potency,[14],inactive
same,Potency,[18],inactive
